High-throughput results deposited in PubChem BioAssay by several laboratories.
Sampled rows, rich in hits. Any-hit rate of the full collection: about 2.6%.
MCL1-BIM inh: disrupts human MCL1 binding to BIM-BH3 peptide; Q07820; GST-MCL1 / FITC-Bim-BH3 fluorescence polarization; inhibition, % at 10.9 µM; hit rate 0.68% among 320,000; AID 2057;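 active = inhibition above the mean inhibition of all tested compounds plus 3 SD, set per campaign, cut at about 40% in these data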;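 also: 0% = DMSO wells and 100% = unlabeled Bim-BH3 peptide control; higher means more loss of mP so more displacement of Bim peptide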
Mcl-1 Bim block: disrupts Bim peptide binding to human Mcl-1 | hit rate 0.1% among 190,000 | Bead-based flow cytometry, Bim peptide-Mcl-1 binding | inhibition, % at 10 µM | AID 1009 | Q07820; in the data active = inhibition above about 40%;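 also: 0% = no compound tracer wells and 100% = peptide blocker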
eIF4E 4G PPI: blocks eIF4E binding to eIF4G; P63073+Q04637; TR-FRET eIF4E-eIF4GI(517-606) binding, 2 h; inhibition, % at 21.7 µM; hit rate 0.37% among 220,000;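 active = inhibition above about 30%, limit read from the data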;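 also: 0% = full FRET control wells and 100% = background wells lacking eIF4GI fragment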
14-3-3 Bad inh: disrupts binding of bovine 14-3-3 zeta to phospho-Bad peptide; TR-FRET 14-3-3zeta/Dy647-pBad peptide displacement, 1 h; inhibition, % at 21.7 µM; hit rate 0.71% among 220,000; AID 781;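 active = inhibition above about 70%, limit read from the data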;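 also: 0% = full 14-3-3 plus peptide FRET controls and 100% = background without 14-3-3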
Mcl1-Noxa inh: Mcl-1/Noxa interaction inhibition. Q07820. TR-FRET Mcl-1/Noxa peptide binding, 2 h. inhibition, % at 21.7 µM. hit rate 1.5% among 220,000;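 active = compounds that cut the protein-peptide binding signal by more than 50% relative to plate controls in a single-dose test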;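 also: His-tagged Mcl-1 with rhodamine Noxa BH3 peptide and terbium anti-His antibody; 0% = Mcl-1 plus Noxa peptide wells and 100% = peptide-only wells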
Mcl1 Bid PPI: disrupts binding of human Mcl-1 to Bid peptide. Q07820. TR-FRET Mcl-1/Bid-Dy647 peptide binding, 1536-well. inhibition, % at 21.7 µM. hit rate 0.97% among 220,000;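 active = compounds that cut the binding signal by more than half at the single screening dose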;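 also: His-tagged Mcl-1 with europium anti-His antibody binding Bid BH3 peptide; 0% = Mcl-1 plus peptide wells and 100% = peptide-only wells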
An asterisk follows results filed as active; x = not tested or not shown; + = active, no number; ! = not confirmed by another sample; [ ] = dose if it differs, or a comment.

SMILES | MCL1-BIM inh | Mcl-1 Bim block | eIF4E 4G PPI | 14-3-3 Bad inh | Mcl1-Noxa inh | Mcl1 Bid PPI
CC1CN(CCc2ccccc2)c2nc3c(c(=O)n(C)c(=O)n3C)n2C1 (configuration not stated) | -2 | x | x | x | x | x
O=C(Cc1ccc(Cl)cc1)Nc1ccc(N2CCCC2)cc1 | 6 | -4 | 2 | 2 | -6 | -24
CC(=O)c1cc(C#N)c(SCc2ccccn2)nc1C | -1 | x | 0 | -3 | 88* | -27
NS(=O)(=O)c1ccc(NC(=S)NC(=O)/C=C/c2ccco2)cc1 | 8 | -2 | 4 | 1 | 89* | 32
COc1cccc(=O)c2c(C)n(-c3cc(C)cc(C)c3)c(C)c12 | 0 | -4 | 2 | -12 | 0 | -34
Nc1cccc2c1C(=O)N(CC(=O)NC13CC4CC(CC(C4)C1)C3)C2=O | 32 | -2 | 4 | -15 | 22 | -23
CC(=O)c1cccc(NC(=O)C2CCN(C(=O)c3ccc([N+](=O)[O-])cc3)CC2)c1 | 2 | -2 | 6 | -7 | 9 | 73*
CCN(CC1COc2ccccc2O1)S(=O)(=O)c1ccc(C)cc1 (configuration not stated) | -6 | 3 | -5 | -14 | 5 | -1
COCCNCc1nc2sc(C)c(-c3ccccc3)c2c(=O)[nH]1 | -1 | x | -2 | -3 | 4 | 17
CC1CCCC(NC(=S)Nc2cccc(S(=O)(=O)N(C)C)c2)C1C (configuration not stated) | 7 | -5 | -2 | -4 | 6 | -31
O=C(Cc1ccc(F)cc1)Nc1nnc(-c2ccc(F)cc2)o1 | 3 | x | x | x | x | x
COc1ccc(CCNc2nc(-c3cccnc3)cs2)cc1OC | 4 | -5 | -7 | -15 | 11 | 90*
Cc1cc(C(=O)NNC(=O)NC(C)C)no1 | -2 | x | 1 | 4 | 10 | -39
COc1ccc(C(=O)N2CCCc3ccccc32)cc1 | -7 | 4 | -2 | 88* | 0 | -14
COCCn1cnc2c(c1=O)c1nc3ccccc3nc1n2/N=C/c1ccc(OC)c(OC)c1 | 13 | x | 1 | -11 | 51* | -8
CC(=O)N1N=C(c2ccccc2)OC1(C)CC(=O)Nc1ccccc1 (configuration not stated) | 0 | -5 | 7 | -2 | 13 | 2
COc1ccc(NC(=O)CN(C)C(=O)Cn2cnc3c2c(=O)n(C)c(=O)n3C)cc1 | -1 | x | x | x | x | x
Cc1ccc(N=C2NC(=O)S/C2=C\c2ccco2)cc1 | 26 | 0 | 8 | 33 | 83* | 48
CNC(=O)c1nnn(Cc2ccccc2)c1NC(C)=O | 4 | -2 | 6 | 9 | 12 | -8
Cc1cc(C(=O)N/N=C/c2ccc(O)c(O)c2O)c(C)n1-c1ccccc1 | x | 2 | 24 | -26 | 73* | -114
CC(=O)c1ccc(OCC(O)CN2CCN(Cc3ccc4c(c3)OCO4)CC2)cc1 (configuration not stated) | 5 | 0 | -5 | 42 | 28 | 52*!
Cc1cc2nc(C3CCCN(C(=S)Nc4ccccc4C)C3)[nH]c2cc1C (configuration not stated) | 7 | 9 | 10 | -17 | -8 | -64
OCc1ccccc1SSc1ccccc1CO | 19 | x | x | x | x | x
O=C(COC(=O)CCNS(=O)(=O)c1ccc2c(c1)OCCO2)NC1CCCc2ccccc21 (configuration not stated) | 0 | -47 | 2 | -9 | 4 | 76*
O=C(CN1C(=O)S/C(=C\C=C\c2ccccc2)C1=O)Nc1ccc(O)cc1 | 10 | -6 | 3 | 1 | 55* | 8
SMILES | MCL1-BIM inh | Mcl-1 Bim block | eIF4E 4G PPI | 14-3-3 Bad inh | Mcl1-Noxa inh | Mcl1 Bid PPI
CCN(CC)S(=O)(=O)c1cc([N+](=O)[O-])ccc1N=Nc1c(O)[nH]c2ccccc12 | -5 | -1 | 4 | 23 | 7 | 51*
C=CCn1c(SCC(=O)NC2CCCc3ccccc32)nnc1-c1ccncc1 (configuration not stated) | -1 | -3 | 5 | -29 | 7 | -25
O=C1Nc2ccccc2C(=O)C1(Cl)Cc1ccccc1 (configuration not stated) | -9 | 2 | 38* | 28 | -4 | -46
Clc1cccc(/C=N/Nc2nc(Cl)nc3ccccc23)c1 | 7 | 0 | -1 | -3 | 87* | -32
CC(C)Oc1cccc(C(=O)NC2=NCCS2)c1 | 1 | -3 | 3 | 80* | 13 | -29
C=C(C)Cn1c(=O)c2c(nc3n2CCCN3CCc2ccccc2)n(C)c1=O | -5 | x | x | x | x | x
